# CF NFkB inh: inhibitors of PAF-induced NF-kB signaling, primary screen, cell-based, GFP fluorescence, uHTS; KKLEB NF-kB-GFP reporter, GFP fluorescence overnight; inhibition, % at 5 µM; actives 0.86% (n = 360,000);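 active means at least 50% inhibition at 5 µM, scaled per plate between neutral and stimulator controls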;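 further: PAF is a Pseudomonas aeruginosa culture filtrate used as stimulus; plate controls were PAF-stimulated DMSO wells for no effect and unstimulated DMSO wells for full effect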
# LMP1 NFkB inh: EBV LMP1-driven NF-kappaB luciferase reporter inhibitors, primary screen, cell-based, luminescence, single point | LMP1-induced NF-kappaB luciferase reporter cells | inhibition, % at 12.5 µM | actives 0.69% (n = 350,000) | AID 504558, 2011; in the data active means inhibition above about 41%;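 further: 0% = neutral control wells and 100% = reference inhibitor control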
# Shn3 3UTR inh: reduction of Shn3 3'UTR firefly luciferase signal, primary screen, Schnurri-3 inhibitor project, cell-based, Clone20 osteoblasts, set 2 | Clone20 osteoblast Shn3 3'UTR firefly luciferase, 24 h | inhibition, % at 12.5 µM | actives 0.52% (n = 360,000) | AID 588674, 2011;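 active means mean inhibition of at least 75% with every replicate also reaching 75%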;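 further: 0% = median of neutral control wells and 100% = pilot-screen positive control compound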
# MITF TRPM1 inh: inhibitors of MITF-dependent TRPM1 promoter reporter, primary screen, cell-based, SK-MEL-5, single point, luciferase; SK-MEL-5 TRPM1 promoter luciferase, 24 h; inhibition, % at 12.5 µM; AID 488899, 2010; actives 0.83% (n = 330,000);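 active means mean inhibition across replicates of 60% or more, whatever share of single replicates reaches that level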
# KKLEB tox: cytotoxicity in KKLEB CF airway cells, primary screen, cytotoxicity control for CF NF-kB inhibitor project, cell-based, uHTS, fluorescence assay plates; KKLEB CF airway cells viability, ATPlite luminescence, overnight; hits give low values; cells stimulated with P. aeruginosa culture filtrate; activity change (cytotoxicity), % at 5 µM; actives 0.36% (n = 360,000); AID 602141, 2011;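 active means corrected activity change at or below -50% at 5 µM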
# Peg3 prom inh: Peg3 promoter-driven luciferase inhibitors, primary screen, cell-based, HeLa, luciferase luminescence | HeLa PEG-Prom luciferase reporter, overnight | inhibition, % at 20 µM | actives 1.7% (n = 360,000) | AID 588405, 2011;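 active means inhibition of at least 50% at 20 µM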
# An asterisk follows results filed as active; . = no result shown. The list is not random: actives were taken first. Their share in the collection is about 2.9%.
SMILES,CF NFkB inh,LMP1 NFkB inh,Shn3 3UTR inh,MITF TRPM1 inh,KKLEB tox,Peg3 prom inh
CC(=O)Nc1cccc(-c2ccnc3c2CC(C)(C(=O)Nc2ccc(C(C)C)cc2)O3)c1 (centres undefined),1.4,.,5.0,.,-11.4,51.6*
Cc1cccc(C(=O)Nc2ccc(C(=O)/C=C/c3ccncc3)cc2)c1,23.6,38.3,84.7,54.8,4.6,102.0*
Cc1nc2ccccc2c(=O)n1-c1cccc(NC(=O)c2cccs2)c1,18.3,6.3,-9.4,-0.9,-11.2,-3.6
CC(=O)NC(c1cccc(F)c1)c1nc(-c2csc3ccccc23)cs1 (centres undefined),31.6,.,-26.0,.,-10.5,-17.1
O=C(c1ccccc1F)N1CCN(c2ccc([N+](=O)[O-])c3ncccc23)CC1,-25.1,1.8,30.8,24.9,7.0,13.6
CCSc1ccccc1C(=O)n1nnc2ccccc21,60.8*,-0.9,72.8,69.1*,-18.7,70.1*
CCCC(=O)Nc1c(-c2ccccc2)[nH][nH]c1=O,-28.7,.,-7.2,.,5.3,6.0
CC1(C(=O)NS(=O)(=O)c2ccc(C#N)cc2)CCN1C(=O)C1CCCCC1 (centres undefined),-33.9,.,5.8,.,1.4,5.6
O=S(=O)(c1ccccc1)N1CC2CC(Br)C(Br)CC21 (centres undefined),14.4,-9.4,2.0,.,-1.4,-1.2
C/C(=N\Nc1ncc(Cl)cc1Cl)c1ccccn1,23.3,85.0*,86.3*,95.2*,-58.7*,71.0*
NS(=O)(=O)c1ccc(N/N=C/c2cn(-c3ccccc3)nc2-c2ccccc2)c([N+](=O)[O-])c1,1.3,-16.9,.,76.9*,-2.9,38.4
CCOc1cc(/C=C/C(=O)c2ccc(C)cc2)ccc1OCC(=O)N(C)C,24.2,18.8,35.0,-4.1,-53.7*,49.4
Cc1ccc(C(=O)N/C(=C\c2ccc(-c3ccc(Cl)cc3)o2)C(=O)NCCCN(C)C)cc1,23.1,-1.0,0.8,85.7*,-20.4,102.7*
Cn1c2ccccc2c(=O)c2c(=O)n(C3CCCCC3)c(-c3ccco3)nc21,-20.3,-3.2,1.8,70.4*,1.0,0.5
CCc1ccc(/C=C/C(=O)C2C(=O)c3ccccc3C2=O)cc1,-20.5,50.9*,-30.9,-10.2,11.8,-48.8
COc1cc(/C=C/C(=O)c2ccc(C)cc2)ccc1OCC#N,41.4,-22.2,6.5,30.7,-38.5,103.2*
Cc1ccc(-c2csc(N3CCN(CCCn4c(-c5ccncc5)nc5ccccc54)CC3)n2)cc1,16.3,33.2,5.6,67.2*,-9.4,35.9
O=C(COc1ccc([N+](=O)[O-])cc1)Nc1ccc(C(=O)NCc2cccnc2)cc1,-1.3,-14.2,74.9,5.6,5.7,74.5*
COc1ccc2c(c1)CO[C@]21O[C@H](CCO)C[C@H](O)[C@H]1O,3.4,.,-18.6,.,-12.5,-2.5
CCN(CC)CCn1c(=N)n(CC(=O)c2ccc(Br)s2)c2ccccc21,8.7,.,-12.7,.,-11.4,79.5*
Cc1noc2ncnc(Sc3c(Cl)cccc3Cl)c12,16.0,-5.1,1.6,34.5,5.8,96.8*
CCOC(=O)Cn1c(COc2ccccc2OC)[n+](C)c2ccccc21,1.3,.,12.6,.,-0.6,7.7
COc1ccc(NC(=O)CN2C(=O)CSC(C)C2=O)cc1 (centres undefined),3.7,-4.4,17.6,1.5,3.8,54.8*
Cc1ccccc1S(=O)(=O)N(C)C[C@H]1OCc2cn(nn2)CCCC(=O)N([C@H](C)CO)C[C@@H]1C,-42.8,.,-20.2,.,9.5,-2.3
O=c1[nH]c(C2CCCN(S(=O)(=O)c3cccc(Cl)c3)C2)nc2c1nnn2Cc1ccc2c(c1)OCCO2 (centres undefined),17.2,-0.8,-2.9,-15.2,13.2,51.0*
SMILES,CF NFkB inh,LMP1 NFkB inh,Shn3 3UTR inh,MITF TRPM1 inh,KKLEB tox,Peg3 prom inh
CC[C@]1(c2ccccc2C)ON(c2ccccc2C(F)(F)F)C1=O,23.0,0.8,-6.4,10.2,14.3,35.9
CCOC(=O)C1CC2=C(CC(C)(C)CC2=O)N(CCOC)C1=O (centres undefined),-8.8,-1.9,-1.4,-6.3,16.5,-5.9
CCN(CC)C(=O)C1CCCN(c2ncnc3c2cnn3-c2ccc(Cl)cc2)C1 (centres undefined),-1.2,39.6,14.7,59.5,-5.6,55.6*
c1ccn(-c2ncnc3sc4c(c23)CCCC4)c1,20.3,-10.5,29.6,-11.2,-12.0,14.3
CC(C)C[C@H]1CNC(=S)N1CC1CCCN1C[C@H](CC(C)C)N1C[C@H](Cc2ccc(O)cc2)N(CC2CCCCC2)C1=S (some centres undefined),36.0,-8.1,-0.9,13.2,8.5,78.0*
CN(C(=O)c1cnc(N2CCN(c3ncccn3)CC2)c2ccccc12)c1ccc(Cl)cc1,14.1,-1.8,11.7,-4.7,-0.7,61.6*
O=C1NC(=NCc2ccccc2)S/C1=C/c1ccc(O)cc1,52.6*,0.3,69.6,30.9,-43.1,32.2
C[C@@H]1CN([C@@H](C)CO)C(=O)CCCn2nncc2CO[C@@H]1CN(C)S(=O)(=O)c1ccc(Oc2ccccc2)cc1,-3.4,-4.9,-16.8,.,8.1,-7.7
COc1ccc(S(=O)(=O)Nc2ccc3c(c2)C(=O)N([C@H](C)CO)C[C@H](C)[C@@H](CN(C)S(=O)(=O)c2cccs2)O3)cc1,-24.5,-0.1,-7.1,-11.8,0.0,-13.6
O=C(O)c1ccc(NC(=S)Nc2ccc(S(=O)(=O)Nc3ccccn3)cc2)cc1,2.5,-10.0,-4.6,3.0,11.9,-1.7
Cc1ccc(S(=O)(=O)Nc2cc(C)cc(CCNC=O)c2C)cc1,-4.8,-0.8,-10.6,-1.8,1.7,-6.4
COc1cc(NC(=O)Nc2nc(C(N)Cc3ccc(C(F)(F)F)cc3)cs2)cc(OC)c1OC (centres undefined),-0.7,.,28.0,.,1.9,91.6*
Cc1ccc(S(=O)(=O)N=N/C=C2\C=CC=CN2O)cc1,10.0,-3.2,-20.0,.,7.5,2.7
CCCOc1ccc(C(=O)C(CN2CCCC2)c2ccccc2)cc1 (centres undefined),38.5,-35.7,94.9*,77.4*,-61.0*,108.5*
COc1cccc(NC(=O)C2(C)CCN2C(=O)C2CCCCC2)c1 (centres undefined),12.6,.,8.9,.,-7.9,-17.7

# Screens: PubChem, several laboratories
